Measurements published in PubChem BioAssay AID1347076 (National Center for Advancing Translational Sciences (NCATS), 2019).
Out of some 400,000 compounds screened, about 13,000 (3.2%) were called active. About 18% were inconclusive and are not listed. The sample as a whole holds a higher share of actives than the screen did. A number with no mark means an inactive call. The call rests on the fitted dose curve; in most records, active means well fitted cell-killing curve with a large enough effect; inconclusive means small, poorly fitted or top-dose-only effect, or effect the other way; inactive means flat fitted curve, though single readings scatter.

Experiment: qHTS assay for MDR1-selective chemotherapeutics: Primary screen using the drug-selected MDR subline cells KB-V1; further: nearly all actives have a fitted effect of over 60% in size
Settings: KB-V1 MDR cells viability, CellTiter-Glo, 72 h; series mostly up to 46.1 µM; activity change, negative = cytotoxicity: at the top concentration
How it was run: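 Compound-treated KB-V1 multidrug-resistant cells, 72 h, 37 degrees C; viability by CellTiter-Glo. Fitted qHTS curves give the values.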
On the % scale 0 is the no-effect control and ±100 the full control effect; potency means the concentration at half of the fitted maximal effect.

Structure (SMILES) | activity change, negative = cytotoxicity [%] | Potency
CCOC(=O)N1CCN(C(=O)c2ccc(S(=O)(=O)Nc3cccc(C(F)(F)F)c3)cc2)CC1 | -0.0688 | 
Cc1ccc(C(=O)Nc2ncccc2C)cc1S(=O)(=O)N1CCOCC1 | 24.1 | 
O=c1cc(CN2CCCCCCC2)c2c(ccc3ccccc32)o1 | 0 | 
CC1(C(=O)NS(=O)(=O)Cc2cccc(Cl)c2)CCN1C(=O)Cc1ccc(Cl)cc1Cl (stereo not given) | 3.11 | 
CCOC(=O)N1CCN(C(c2ccnc3ccccc23)c2nnnn2-c2c(C)cccc2C)CC1 (stereo not given) | -13.6 | 
CN(Cc1ccccc1)C(=O)CCS(=O)(=O)c1cc(Br)cc2c1N(C(=O)C1CC1)CC2 | -12.9 | 
COc1ccc(CN2C(=O)CC(Cc3ccc(C)cc3)C2=O)cc1OC (stereo not given) |  | 18.4 µM (active)
COc1c(C)cc(C(O)c2ncc(-c3cccc(C(F)(F)F)c3)[nH]2)cc1C (stereo not given) | -11 | 
CCCCN(CC)C(=O)c1c[nH]c2ccc(S(=O)(=O)Nc3cccc(OC)c3)cc2c1=O | 0.646 | 
O=C(Nc1ccc(OCCO)cc1)c1csc([C@H]2C[C@H](O)[C@@H](CO)O2)n1 | 4.16 | 
S=c1[nH]c(-c2cccs2)cn1-c1ccccc1 | -1.38 | 
Nc1[nH]c(C(=O)c2ccccc2)c(-c2ccc(Br)cc2)c1C(=O)NC1CC1 | -35 | 
Cc1ccc(-c2nn(CCC(=O)Nc3ccc(OC(F)(F)F)cc3)c(=O)c3ccccc23)cc1 | -14.4 | 
Cc1cc(C)c2nc3nc(C)cc(C)c3c(N)c2c1 |  | 18.4 µM (active)
O=C(CSc1nnc(-c2cccs2)n1Cc1ccccc1)N1CCc2ccccc2C1 | 0 | 
CCOC(=O)c1ccc(NC(=O)c2csc3c2CCCCC3)cc1 | 16.5 | 
O=C(CSc1ccc(-c2ccco2)nn1)Nc1cccc(F)c1 |  | 10.3 µM (active)
O=C(CNC(=O)c1ccccc1)Oc1ccc([N+](=O)[O-])cc1 | 18.4 | 
CC(C)N(C(=O)CN1CCN(S(=O)(=O)c2ccc(Br)s2)CC1)C(C)C |  | 23.1 µM (active)
Cc1nc2ccccc2c2oc(C(=O)NCCCN3CCC(C)CC3)cc12 | -3.06 | 
O=S(=O)(c1cccc(C(F)(F)F)c1)N1CCN(c2nc(-c3cccs3)nc3ccccc23)CC1 | -1.66 | 
COc1ccc(N(C)S(=O)(=O)c2ccc3c(c2)CC(C)N3C(=O)C2CC2)c(OC)c1 (stereo not given) |  | 8.2 µM (active)
CCN(CC)C(=O)C1=C(C)N(Cc2ccc(OC)cc2)C(=O)C(CC(=O)NCCCCc2ccccc2)C1 (stereo not given) | 5.55 | 
O=C(CSc1nc(C2CC2)nc2ccccc12)Nc1cccc(O)c1 | -5.09 | 
COc1cc(C(=O)NNC(=O)c2ccc(S(=O)(=O)N3CCCCC3)cc2)cc(OC)c1OC | 14.7 | 

Structure (SMILES) | activity change, negative = cytotoxicity [%] | Potency
Cc1ccc(C(=O)Nc2c(-c3ccccc3)[nH][nH]c2=O)cc1 | 1.55 | 
O=C(Nc1ccccc1)c1ccc(NC(=O)c2cccs2)cc1 | 0 | 
CCCS(=O)(=O)NC(=O)C1(C)CCCN(C(=O)c2ccnc(Cl)c2)C1 (stereo not given) | 1.85 | 
COc1ccc(S(=O)(=O)N(C)C)cc1NC(=O)COC(=O)c1n[nH]c2ccccc12 | 0.0514 | 
COc1ccc(-c2ccc(C(=O)NC(C)C)c3occc23)c(C)c1 | -4 | 
O=C(Nc1ccn(Cc2ccccc2)n1)c1cccc(F)c1 | 0 | 
OC(c1ccccc1)c1nc(-c2cnc3ccccc3c2)cs1 (stereo not given) |  | 16.4 µM (active)
COc1cccc(-c2cc3nc(NCCOc4ccccc4Cl)n(C)c(=O)c3s2)c1 | 0.524 | 
CN(C)c1cccc(NC(=O)c2ccc(-c3ccc(F)c(F)c3)c3ccoc23)c1 | -1.95 | 
CCOC(=O)N1CCN(C(=O)c2ccc3c(c2)N(Cc2ccc(C)cc2)CCS3)CC1 |  | 3.26 µM (active)
CCC(C(=O)Nc1cccc(Cl)c1C)n1nc(-c2ccc(C)cc2)ccc1=O (stereo not given) | 0 | 
O=C(NNC(=O)c1ccc(-c2ccccc2)cc1)Nc1ccccc1 | -17 | 
Cc1ccc(-c2noc(CSc3nnnn3-c3ccccc3)n2)cc1 | 2.44 | 
N#CC1=C(SCc2ccccc2)NC(=O)C(C#N)C12CCCC2 (stereo not given) |  | 14.6 µM (active)
Cn1c(CCN2CCCCCC2)nc2cc(NC(=O)Nc3ccccc3)ccc21 | -13 | 
COc1ccccc1NC(=O)CSc1nnc(CNC(=O)c2ccccc2F)o1 | 0 | 
CN1CCN(C(=O)CCc2nc(-c3ccc(Cl)cc3)no2)CC1 | -19 | 
COc1ccc(C(CNC(=O)CSc2ccccc2)N2CCOCC2)cc1 (stereo not given) | -1.79 | 
O=c1c(-c2cccc(Cl)c2)c[nH]n1-c1ccccc1 | -8.43 | 
O=C(Cn1nc(C(F)(F)F)c2c1CCCC2)Nc1ccc(Cl)cc1 | 9.58 | 
COc1cc(S(=O)(=O)N2CCN=C2c2ccccc2)ccc1Cl |  | 16.4 µM (active)
Cc1cc(C)c(S(=O)(=O)NN=C2c3ccccc3[C@H]3Cc4csc[n+]4[C@@H]23)c(C)c1 | 0 | 
Cc1c(NC(=S)NCc2ccc(F)cc2)cccc1[N+](=O)[O-] | -18.7 | 
CC1CCN(C(=O)c2cccc(S(=O)(=O)N3CCCc4ccccc43)c2)CC1 | -25.6 | 
CN(CC(=O)Nc1cccc(F)c1)CC(=O)Nc1cccc([N+](=O)[O-])c1 |  | 11.6 µM (active)
